Assay [1] deals with human Peroxisome Proliferator-activated Receptor delta (PPARd), PPARD (gene 5467) (UniProt Q03181). The assay is described as follows: ATG_PPARd_TRANS: Attagene TRANS-FACTORIAL HepG2 Assay for human Peroxisome Proliferator-activated Receptor delta (PPARd) (AID 2283002). In outline:
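Fluorescence from capillary electrophoresis of labelled RT-PCR reporter fragments gives the signal; DMSO sets baseline. Cells: HepG2 transiently carrying GAL4-UAS reporter units plus chimeric nuclear receptor-Gal4 proteins, exposed to chemicals for 24 h.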

Read-out in assay [2]: Intercellular Adhesion Molecule 1 (ICAM1), ICAM1 (gene 3383)
The assay is described as follows: BSK_3C_ICAM1: BioMAP Diversity Plus: 3C Assay for Intercellular Adhesion Molecule 1 (ICAM1) Biomarker Activity (AID 2283003; active means hit-call score of the fitted dose curve at least 0.9, where 1 is the maximum; inactive means score below 0.9). The conditions noted are these: primary human endothelial cells (HUVEC); actives raise or lower the signal. The gist of the method: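 ICAM-1 levels measured by ELISA after HUVEC cultures in the 3C system had been dosed for 24 h. Gain or loss of signal relative to DMSO was fitted in both directions.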

The nature of assay [3]: BSK_3C_Proliferation: Cell Proliferation Assessment in the BioMAP Diversity Plus: 3C Assay (AID 2283006; active means hit-call score of the fitted dose curve at least 0.9, where 1 is the maximum; inactive means score below 0.9;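 on AC50: potency may reflect either rise or fall in cell number versus DMSO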). The note with it: primary human endothelial cells (HUVEC). In outline:
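Read-out is total protein by SRB absorbance at 560 nm, taken as a proxy for relative cell number. Primary human umbilical vein endothelium cultured below confluence was dosed for 48 h, TCA-fixed and SRB-stained; curves were fitted bidirectionally versus DMSO.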

Assay [4] deals with Peroxisome proliferator-activated receptor gamma (Homo sapiens) (UniProt P37231). Briefly: ATG_PPARg_TRANS: Attagene TRANS-FACTORIAL HepG2 Assay for human Peroxisome Proliferator-activated Receptor-gamma (PPARg) (AID 2283007). The gist of the method: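 After 24 h of chemical exposure, transfected HepG2 cells carrying PPARγ-Gal4 chimera reporter constructs are lysed for RNA. Reporter transcripts are measured by RT-PCR and capillary electrophoresis with fluorescent labelling, and gain of signal is fitted versus DMSO.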

In assay [5] the target is human RAR-related Orphan Receptor beta (RORb), RORB (gene 6096) (UniProt Q92753). Briefly: ATG_RORb_TRANS: Attagene TRANS-FACTORIAL HepG2 Assay for human RAR-related Orphan Receptor beta (RORb) (AID 2283010).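 On AC50: potency for increased reporter mRNA meaning activation of RORb-Gal4 chimera.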 The gist of the method: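 Readout is reporter-gene mRNA induction, detected as fluorescence after RT-PCR and capillary electrophoresis, fitted for gain of signal against DMSO controls. Transiently transfected HepG2 liver cells carrying GAL4-UAS reporter constructs were treated for 24 hours.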

Assay [6] deals with human Peroxisome Proliferator-activated Receptor alpha (PPARa), PPARA (gene 5465) (UniProt Q07869). Briefly: ATG_PPARa_TRANS: Attagene TRANS-FACTORIAL HepG2 Assay for human Peroxisome Proliferator-activated Receptor alpha (PPARa) (AID 2283001).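 On AC50: potency for gain of reporter signal over DMSO so agonist or activator.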 In outline: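 HepG2 cells transiently transfected with multiplexed GAL4-UAS reporters driven by exogenous chimeric NR-Gal4 proteins; reporter mRNA measured after 24 h dosing. Read-out by RT-PCR, 6-FAM labelling, HpaI digestion and capillary electrophoresis; gain of signal versus DMSO.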

Assay [7] has as its target human Retinoic Acid Receptor beta (RARb), RARB (gene 5915) (UniProt P10826). The assay is described as follows: ATG_RARb_TRANS: Attagene TRANS-FACTORIAL HepG2 Assay for human Retinoic Acid Receptor beta (AID 2283004). In outline:
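Induction of reporter mRNA from a chimeric RARb-Gal4 construct was measured by RT-PCR, FAM labelling, HpaI digestion and capillary electrophoresis. Measurements followed 24 h compound treatment of transiently transfected human HepG2 liver cells, with DMSO as baseline.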

The target of assay [8] is Nuclear receptor subfamily 1 group I member 2 (Homo sapiens) (UniProt O75469). The assay is described as follows: ATG_PXR_TRANS: Attagene TRANS-FACTORIAL HepG2 Assay for human Pregnane X Receptor (PXR) (AID 2283008). The gist of the method:
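Read-out is fluorescence of labelled reporter cDNA fragments separated by capillary electrophoresis after RT-PCR and HpaI digestion. Source: HepG2 cells carrying PXR-GAL4/UAS reporter constructs, treated 24 h; activity fitted upward relative to DMSO.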

Assay [9] concerns the target Retinoic acid receptor alpha (Homo sapiens) (UniProt P10276). The assay is described as follows: ATG_RARa_TRANS: Attagene TRANS-FACTORIAL HepG2 Assay for human Retinoic Acid Receptor alpha (RARa) (AID 2283005). The gist of the method:
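HepG2 transiently transfected with multiplex GAL4-UAS reporter units including a human RARa–GAL4 chimera; 24 h compound exposure. Reporter mRNA quantified by RT-PCR, 6-FAM labeling and capillary electrophoresis; gain of signal versus DMSO.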

The target in assay [10] is human Retinoic Acid Receptor gamma (RARg), RARG (gene 5916) (UniProt P13631). Briefly: ATG_RARg_TRANS: Attagene TRANS-FACTORIAL HepG2 Assay for human Retinoic Acid Receptor gamma (RARg) (AID 2283009). The gist of the method: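 Transient transfection of HepG2 with multi-reporter constructs, then 24 h chemical treatment. Total RNA isolated, reverse-transcribed, PCR-amplified, fluorescently labelled and resolved by capillary electrophoresis; activity scored as mRNA induction versus DMSO.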

Here are results for 28 compounds from PubChem BioAssay (EPA / NIEHS).

Records with an inconclusive call do not appear. Activity calls are given as the source filed them. How the source made its calls, unless noted: active means hit-call score of the fitted dose curve at least 0.9, where 1 is the maximum; inconclusive means response in the unintended direction; inactive means score below 0.9.

The term AC50 denotes the concentration giving half of the maximal activity seen.

Peroxisome proliferator-activated receptor gamma (Homo sapiens), sequence (P37231 whole entry, looked up, the tested form may be a part): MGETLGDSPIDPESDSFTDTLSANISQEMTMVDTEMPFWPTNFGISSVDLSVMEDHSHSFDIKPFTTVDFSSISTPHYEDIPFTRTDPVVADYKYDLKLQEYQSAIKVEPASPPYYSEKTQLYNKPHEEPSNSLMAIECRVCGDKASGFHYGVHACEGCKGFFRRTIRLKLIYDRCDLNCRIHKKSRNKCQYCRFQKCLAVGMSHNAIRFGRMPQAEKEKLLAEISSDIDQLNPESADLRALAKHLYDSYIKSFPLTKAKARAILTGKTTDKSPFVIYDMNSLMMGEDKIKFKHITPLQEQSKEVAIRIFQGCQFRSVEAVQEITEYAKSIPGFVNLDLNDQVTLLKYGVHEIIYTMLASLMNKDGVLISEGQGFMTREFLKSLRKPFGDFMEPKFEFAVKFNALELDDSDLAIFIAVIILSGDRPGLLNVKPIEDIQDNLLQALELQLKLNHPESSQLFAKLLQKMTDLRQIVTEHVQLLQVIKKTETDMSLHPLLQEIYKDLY
human Peroxisome Proliferator-activated Receptor alpha (PPARa), PPARA (gene 5465), sequence (Q07869 whole entry, looked up, the tested form may be a part): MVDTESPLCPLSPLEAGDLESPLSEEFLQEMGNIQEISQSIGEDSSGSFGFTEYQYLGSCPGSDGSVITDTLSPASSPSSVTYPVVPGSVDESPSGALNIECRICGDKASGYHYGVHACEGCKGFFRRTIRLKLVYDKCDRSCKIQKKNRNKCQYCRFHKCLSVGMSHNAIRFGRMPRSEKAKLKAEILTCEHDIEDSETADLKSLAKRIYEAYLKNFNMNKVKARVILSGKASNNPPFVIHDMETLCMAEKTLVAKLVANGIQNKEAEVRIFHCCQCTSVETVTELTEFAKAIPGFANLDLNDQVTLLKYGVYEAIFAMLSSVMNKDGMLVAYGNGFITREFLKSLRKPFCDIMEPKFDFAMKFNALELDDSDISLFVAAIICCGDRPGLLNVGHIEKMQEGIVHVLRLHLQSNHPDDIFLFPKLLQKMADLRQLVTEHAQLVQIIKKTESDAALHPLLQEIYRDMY
human Retinoic Acid Receptor gamma (RARg), RARG (gene 5916), sequence (P13631 whole entry, looked up): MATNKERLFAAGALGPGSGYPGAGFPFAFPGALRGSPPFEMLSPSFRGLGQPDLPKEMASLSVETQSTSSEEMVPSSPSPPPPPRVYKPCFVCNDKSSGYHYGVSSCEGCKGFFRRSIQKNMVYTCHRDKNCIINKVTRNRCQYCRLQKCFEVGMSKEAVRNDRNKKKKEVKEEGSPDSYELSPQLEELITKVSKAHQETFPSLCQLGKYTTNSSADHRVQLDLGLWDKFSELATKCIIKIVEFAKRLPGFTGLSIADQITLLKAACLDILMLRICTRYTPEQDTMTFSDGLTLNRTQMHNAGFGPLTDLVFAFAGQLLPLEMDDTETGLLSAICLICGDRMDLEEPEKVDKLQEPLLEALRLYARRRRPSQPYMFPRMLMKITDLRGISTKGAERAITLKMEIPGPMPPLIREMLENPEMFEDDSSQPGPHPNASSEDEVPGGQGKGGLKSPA
Retinoic acid receptor alpha (Homo sapiens), sequence (P10276 whole entry, looked up, the tested form may be a part): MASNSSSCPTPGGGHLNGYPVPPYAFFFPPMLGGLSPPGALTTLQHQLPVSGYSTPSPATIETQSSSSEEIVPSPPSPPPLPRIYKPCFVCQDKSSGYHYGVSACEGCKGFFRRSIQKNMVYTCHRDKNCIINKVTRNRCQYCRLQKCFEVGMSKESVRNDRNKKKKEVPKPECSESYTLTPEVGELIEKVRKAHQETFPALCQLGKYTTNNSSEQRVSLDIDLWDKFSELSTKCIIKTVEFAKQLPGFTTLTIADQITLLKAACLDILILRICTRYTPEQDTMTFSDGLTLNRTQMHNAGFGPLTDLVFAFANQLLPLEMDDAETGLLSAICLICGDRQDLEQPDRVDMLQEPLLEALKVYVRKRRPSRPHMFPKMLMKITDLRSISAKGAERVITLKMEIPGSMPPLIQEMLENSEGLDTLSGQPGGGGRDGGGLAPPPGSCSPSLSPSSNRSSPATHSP
human Retinoic Acid Receptor beta (RARb), RARB (gene 5915), sequence (P10826 whole entry, looked up, the tested form may be a part): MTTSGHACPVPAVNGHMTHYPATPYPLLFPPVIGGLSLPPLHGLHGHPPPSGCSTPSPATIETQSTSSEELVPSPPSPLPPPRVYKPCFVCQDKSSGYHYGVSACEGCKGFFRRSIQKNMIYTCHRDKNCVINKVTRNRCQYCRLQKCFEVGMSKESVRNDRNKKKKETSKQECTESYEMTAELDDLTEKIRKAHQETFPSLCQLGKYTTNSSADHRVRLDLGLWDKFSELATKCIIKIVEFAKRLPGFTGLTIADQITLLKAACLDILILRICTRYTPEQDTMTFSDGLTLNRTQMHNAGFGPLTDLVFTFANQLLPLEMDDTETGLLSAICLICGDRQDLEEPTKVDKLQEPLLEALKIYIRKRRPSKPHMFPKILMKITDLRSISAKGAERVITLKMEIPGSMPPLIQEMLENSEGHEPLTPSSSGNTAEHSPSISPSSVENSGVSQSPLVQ
Nuclear receptor subfamily 1 group I member 2 (Homo sapiens), sequence (O75469 whole entry, looked up, the tested form may be a part): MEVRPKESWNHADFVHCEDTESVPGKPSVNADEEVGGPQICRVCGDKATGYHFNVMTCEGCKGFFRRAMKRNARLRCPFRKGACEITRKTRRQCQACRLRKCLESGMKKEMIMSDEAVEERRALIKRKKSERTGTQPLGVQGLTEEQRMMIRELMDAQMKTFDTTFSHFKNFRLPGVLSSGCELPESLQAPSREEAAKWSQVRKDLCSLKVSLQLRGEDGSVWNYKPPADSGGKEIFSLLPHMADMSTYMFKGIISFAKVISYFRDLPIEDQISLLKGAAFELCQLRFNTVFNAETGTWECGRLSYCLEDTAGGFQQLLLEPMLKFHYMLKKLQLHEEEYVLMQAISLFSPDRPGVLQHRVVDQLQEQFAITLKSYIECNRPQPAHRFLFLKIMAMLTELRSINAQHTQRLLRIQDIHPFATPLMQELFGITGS
human RAR-related Orphan Receptor beta (RORb), RORB (gene 6096), sequence (Q92753 whole entry, looked up, the tested form may be a part): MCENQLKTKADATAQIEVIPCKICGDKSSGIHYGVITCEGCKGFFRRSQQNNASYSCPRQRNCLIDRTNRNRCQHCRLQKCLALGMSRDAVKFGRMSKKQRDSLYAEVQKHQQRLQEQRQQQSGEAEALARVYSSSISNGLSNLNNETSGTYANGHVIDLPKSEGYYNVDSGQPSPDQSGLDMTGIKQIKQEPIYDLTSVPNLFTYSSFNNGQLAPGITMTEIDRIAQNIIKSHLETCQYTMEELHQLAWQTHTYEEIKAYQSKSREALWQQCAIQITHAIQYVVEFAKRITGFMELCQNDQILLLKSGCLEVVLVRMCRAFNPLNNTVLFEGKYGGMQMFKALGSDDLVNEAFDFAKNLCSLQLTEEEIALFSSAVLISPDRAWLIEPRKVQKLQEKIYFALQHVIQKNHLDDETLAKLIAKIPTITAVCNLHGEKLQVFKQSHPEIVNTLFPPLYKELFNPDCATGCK
human Peroxisome Proliferator-activated Receptor delta (PPARd), PPARD (gene 5467), sequence (Q03181 whole entry, looked up, the tested form may be a part): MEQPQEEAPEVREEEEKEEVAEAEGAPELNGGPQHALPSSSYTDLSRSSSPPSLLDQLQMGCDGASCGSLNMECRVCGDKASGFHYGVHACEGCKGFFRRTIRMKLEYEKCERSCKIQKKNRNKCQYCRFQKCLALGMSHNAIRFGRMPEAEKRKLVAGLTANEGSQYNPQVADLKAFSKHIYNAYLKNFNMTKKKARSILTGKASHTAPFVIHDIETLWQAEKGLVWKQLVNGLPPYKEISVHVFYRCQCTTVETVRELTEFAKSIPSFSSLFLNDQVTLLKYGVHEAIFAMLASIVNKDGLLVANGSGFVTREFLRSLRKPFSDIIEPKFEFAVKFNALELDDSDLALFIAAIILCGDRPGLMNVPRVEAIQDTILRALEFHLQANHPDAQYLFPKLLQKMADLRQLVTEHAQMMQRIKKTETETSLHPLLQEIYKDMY

Consider `O=C(O)[C@H](O)[C@@H](O)C(=O)O`, for which the compound was classed as inactive in assay [1], in [2], in assay [3], in assay [4] and in [5].

On to `NC(=O)N(O)[C@@H]1COc2cc(OCc3ccccc3)ccc21`, for which the outcome in [6], in assay [2], in assay [7], in assay [3], in [4] and in [8] was inactive.

As for `c1ccc2ncccc2c1`, the result in [6], in assay [2] and in [3] was inactive.

Turning to `OCc1ccccc1`, the outcome in [6], in assay [7], in assay [9], in assay [3] and in assay [4] was inactive.

In the case of `CCCCCCCC/C=C\CCCCCCCC(=O)OC[C@@H](O)[C@H]1OC[C@H](O)[C@H]1O`, the outcome in [6], in [2], in assay [9], in [3], in assay [4] and in assay [10] was inactive.

Consider `O=C(O)c1cccc(C(=O)O)c1`, for which the compound was called inactive in assay [6], in [7], in assay [9] and in assay [3].

As to `COc1cc(C(C)C)c2c(c1)S(=O)(=O)N(COc1cc(=O)n3cccc(OCCN4CCCCC4)c3n1)C2=O`, the outcome in assay [6], in assay [2], in [7] and in assay [10] was inactive. The AC50 was 4.63 µM (active) in assay [3], 2.75 µM (active) in assay [4], 0.836 µM (active) in assay [8] and 3.53 µM (active) in assay [5].

With `Cn1c(=O)c2[nH]cnc2n(C)c1=O`, the call in assay [6], in assay [2], in assay [3], in [4] and in [8] was inactive.

As for `C[C@]12C=CC(=O)C=C1CC[C@H]1[C@@H]3C[C@@H](O)[C@](O)(C(=O)CO)[C@@]3(C)C[C@H](O)[C@@]12F`, the result in assay [6], in [3], in [8] and in assay [5] was inactive.

For the compound `O=C(O)c1cccc(C[C@@H]2COc3ccc(OCc4nc5cc(F)ccc5s4)cc3[C@@H]2O)c1`, the outcome in [6], in assay [3] and in assay [8] was inactive.

With `CCCCCCCCCC`, in assay [6], the result was inactive. Also, in assay [3], the AC50 was 0.781 µM (active).

Consider `OC(CCl)CCl`, for which the compound was called inactive in assay [6], in assay [2] and in [3].

In the case of `CC(C)CCCCCCOC(=O)C1CCCCC1C(=O)OCCCCCCC(C)C` (stereo unspecified), the result in assay [6], in assay [7], in assay [3], in assay [4] and in assay [5] was inactive. Further, in [8], the AC50 is 1.37 µM (active).

For the compound `CNC(C)=O`, the result in [1], in [2] and in assay [3] was inactive.

As for `Nc1ccn([C@@H]2O[C@H](CO)[C@@H](O)[C@@H]2O)c(=O)n1`, the compound was called inactive in assay [1], in assay [2] and in assay [10]. The AC50 in [3] is 0.519 µM (active).

For the compound `CCCC(CCC)C(=O)O`, the compound was called inactive in [6], in assay [2], in assay [3], in [8] and in assay [5].

Turning to `CCCCCCCCCCCCCCO`, the outcome in assay [6], in [4] and in [8] was inactive. In addition, the AC50 in assay [2] was 35.5 µM (active).

`CCCOc1ccc(S(=O)(=O)N2CCN(CC)CC2)cc1-c1nc2c(CC)n(Cc3ccccn3)nc2c(=O)[nH]1`: the call in assay [1], in assay [2], in assay [3] and in [10] was inactive. Moreover, the results for the AC50 in assay [4] and in [8] were 7.76 µM (active) and 1.17 µM (active), respectively.

For the compound `CC1(C)C(=O)N(Cl)C(=O)N1Cl`, the outcome in assay [6], in assay [2] and in assay [3] was inactive.

Regarding `CCOc1ccc2[nH]cc(C(=O)NCc3ccccc3)c(=O)c2n1`, the compound was called inactive in assay [1], in assay [2], in assay [3] and in assay [4]. Further, in assay [8], the concentration at half-maximal activity (AC50) is 13 µM (active).

`CCCCCCCCCCCCCCCCOS(=O)(=O)O`: the AC50 is 9.15 µM (active) in assay [6] and 16.9 µM (active) in assay [4]. Moreover, the result in assay [2], in assay [3] and in assay [8] was inactive.

In the case of `CC(=O)c1ccccc1`, the result in assay [6], in assay [2], in assay [3] and in assay [4] was inactive.

As for `Cc1ccc(S(=O)(=O)NC(=O)NN2CCCCCC2)cc1`, the result in assay [6], in [2], in [3], in assay [4], in [8] and in assay [10] was inactive. For the same compound, the compound was called inactive in [5].

Take `CCCc1ccccc1`: the outcome in assay [1], in assay [2], in assay [3] and in [4] was inactive.

`O=c1[nH]cnc2c1ncn2[C@H]1CC[C@@H](CO)O1`: the call in [1], in assay [2], in assay [7], in [3], in [4] and in assay [8] was inactive.

Regarding `NC(N)=O`, the result in assay [1], in assay [2] and in assay [3] was inactive.

With `CCc1ccc(O)c(C(C)(C)C)c1`, the compound was classed as inactive in assay [6], in [4] and in assay [5]. In addition, the AC50 is 34.8 µM (active) in assay [3] and 17.4 µM (active) in assay [8].

Consider `O=C(NO)C1(NS(=O)(=O)c2ccc(Oc3ccc(F)cc3)cc2)CCOCC1`, for which the compound was called inactive in assay [1], in assay [2], in [7], in assay [3], in assay [4] and in [10]. For the same compound, in assay [8], the AC50 was 31.7 µM (active).
